# Screens (PubChem)
# Sampled rows, rich in hits. Any-hit rate of the full collection: about 2.3%.
# CHRM1 agonist = activates human CHRM1 receptor; CHO-K1 hM1, Fluo-8 calcium fluorescence, agonist mode; 0% DMSO, 100% acetylcholine EC100; P11229; AID 588814; activation, % at 3 µM; 360,000 tested, 0.33% active;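 active = activation above the run's mean compound activation plus 3 SD, cut at about 16% in these data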;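 note: peak over basal fluorescence ratio within a 140 s kinetic read after compound addition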
# Target sequence (P11229 whole entry, looked up): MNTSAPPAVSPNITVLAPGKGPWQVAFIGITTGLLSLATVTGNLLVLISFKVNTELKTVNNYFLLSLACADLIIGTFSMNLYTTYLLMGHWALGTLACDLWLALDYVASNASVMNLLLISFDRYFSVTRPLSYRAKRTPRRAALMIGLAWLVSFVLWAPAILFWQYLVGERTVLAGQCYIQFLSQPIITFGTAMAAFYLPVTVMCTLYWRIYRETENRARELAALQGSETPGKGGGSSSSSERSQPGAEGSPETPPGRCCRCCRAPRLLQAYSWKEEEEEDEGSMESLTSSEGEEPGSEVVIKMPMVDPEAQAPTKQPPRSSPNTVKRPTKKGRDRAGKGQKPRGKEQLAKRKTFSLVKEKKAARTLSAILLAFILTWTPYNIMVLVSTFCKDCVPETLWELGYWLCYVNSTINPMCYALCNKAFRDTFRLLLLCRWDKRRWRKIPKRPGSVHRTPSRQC
# CHRM1 antagonist = human CHRM1 antagonism. inhibition, % at 3 µM. CHO-K1 hM1, Fluo-8 calcium fluorescence, ACh EC80 antagonist. 360,000 tested, 1.3% active. P11229. AID 588852;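 active = percent inhibition above its own plate's cutoff, namely the mean of that plate's compound wells plus 3 SD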;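 note: peak over basal fluorescence ratio during 140 s after agonist addition; 0% = ACh EC80 plus DMSO and 100% = DMSO alone without agonist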
# CHO-K1 Ca antag = counter-screen for M1 antagonists: effect in parental CHO-K1 cells. ATP-induced calcium, Fluo-8 fluorescence. inhibition, % at 3 µM. 360,000 tested, 0.6% active. AID 602250;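 active = inhibition above a per-plate cutoff, the plate's mean sample inhibition plus 3 SD, cut at about 24% in these data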;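 note: 0% = DMSO plus EC80 ATP and 100% = DMSO alone without ATP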
# CHO-K1 Ca PAM = counter-screen for M1 PAMs: effect in parental CHO-K1 cells. ATP EC20, Fluo-8 calcium fluorescence; 0% at ATP EC20, 100% at ATP max. 360,000 tested, 0.02% active. activation, % at 3 µM. AID 602247;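 active = activation above the run cutoff, the mean activation of all test compounds plus 3 SD, cut at about 40% in these data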;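 note: peak over basal fluorescence ratio in a 140 s read after ATP addition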
# CHRM1 PAM = human CHRM1 positive allosteric modulation. P11229. CHO-K1 hM1, Fluo-8 calcium fluorescence, ACh EC20; 0% = ACh EC20, 100% = maximal ACh. activation, % at 3 µM. 360,000 tested, 0.088% active. AID 588819; in the data active = activation above about 19%, passing the limit was not always enough
# CHO-K1 Ca ag = M1 agonist counterscreen hit in parental CHO-K1 cells. Fluo-8 calcium fluorescence; scaled to maximal ATP response, vehicle zero. activation, % at 3 µM. 360,000 tested, 0.48% active; in the data active = activation above about 15%;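 note: untransfected CHO-K1 host cells lacking M1 receptor as counterscreen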
# The depositor's hits bear a star; x = not tested or not shown.
SMILES,CHRM1 agonist,CHRM1 antagonist,CHO-K1 Ca antag,CHO-K1 Ca PAM,CHRM1 PAM,CHO-K1 Ca ag
COc1cc(CN2C[C@@H](CO)O[C@@H](n3cnc4c(NC5CCC5)ncnc43)C2)cc(OC)c1OC,3.4,-7.9,-9.4,32.0,5.1,0.1
Cc1ccc(NC(=O)c2cc([N+](=O)[O-])ccc2N2CCCC2)cc1,-2.8,6.0,1.4,16.6,-1.8,16.9*
Clc1ccc2c(c1)C(N1CCNCC1)Cc1ccccc1S2 (stereo unspecified),-4.2,86.6*,-1.3,12.4,-25.1,1.6
COc1ccc(C(=O)C2CCN(C(=S)NCCc3ccc(OC)c(OC)c3)CC2)cc1,-2.6,3.3,-5.6,0.6,-17.6,18.2*
COc1ccc(S(=O)(=O)N=N/C=C2\C=CC=CN2O)cc1OC,-0.2,-4.7,0.4,-11.4,7.0,0.0
OC1(c2ccc(OC(F)F)cc2)CSC(=Nc2cccnc2)N1C1CC1 (stereo unspecified),1.2,21.4*,12.2,3.4,-16.2,7.7
COc1ccc(-c2c(C(=O)c3ccc(Br)cc3)[nH]c(N)c2C(=O)c2ccccc2)cc1OC,x,x,-6.2,18.0,x,5.1
N#CCCn1c(SCC(=O)N2CCN(S(=O)(=O)c3ccccc3)CC2)nc2ccccc21,-6.0,64.1*,0.0,9.2,-21.5,1.2
O=C1NC[C@H](CCCCN2CCN(CCC3CCCCC3)C(=O)C2=O)N(CC2CCCCC2)C1=O,x,x,-13.1,-2.4,x,0.6
CCOC(=O)N1CCN(C(=O)Cc2c(C(=O)O)n(C)c3ccccc23)CC1,27.5*,-5.0,-12.7,18.4,1.1,-0.1
O=[N+]([O-])c1ccc(N2CCN(C(=S)NC3CCCCC3)CC2)cc1,1.8,20.9*,8.6,3.8,-20.8,8.9
CCCCNC(=O)c1[nH]c(=O)cnc1-c1ccccc1,-0.9,-39.2,-24.8,7.7,4.1,-0.4
CC(Oc1ccccc1C(N)=O)C(=O)Nc1ccc(S(=O)(=O)N2CCCC2)cc1 (stereo unspecified),-7.5,59.0*,6.0,-13.1,-24.1,1.4
O=S(=O)(Nc1nc2ccccc2[nH]1)c1ccc(Cl)cc1,2.2,70.0*,5.5,11.3,-25.7,0.2
Cc1nn(-c2ccc(NC(=O)c3ccncc3)cc2)c(C)c1Cl,2.1,31.6*,8.8,-4.5,-19.8,13.4
COc1ccc([C@H]2CC(=O)C[C@@H](CCn3cc(C(C)C)nn3)O2)cc1,x,x,-7.4,16.0,x,0.9
O=c1c2cc(NC(=S)NCCN3CCCCCC3)ccc2nc2n1CCCCC2,-8.5,13.3,-5.3,-6.1,-14.7,-0.3
O=S1(=O)N=C(N2CCCc3ccccc32)c2ccccc21,-4.7,-1.1,-10.3,4.8,0.4,-0.1
CCCn1c(NC(=O)c2ccc(Cl)c(S(=O)(=O)N3CCCC3)c2)nc2ccccc21,-2.6,35.1*,15.8,-13.7,-13.3,1.2
CCCNC(=O)c1ccc2nc(-c3ccccc3)c(-c3ccccc3)nc2c1,-3.6,3.7,-7.0,15.8,1.2,0.9
CCCNC(=O)c1cc(C2CCCCN2C(=O)OCC(C)C)on1 (stereo unspecified),-9.4,41.8*,4.8,-11.9,-20.2,-0.5
O=C(C(=Cc1ccccc1)CN1CCCCC1)c1ccccc1,-8.1,39.4*,-17.9,28.0,-26.6,0.6
O=C(/C=C/c1ccc(Cl)c(Cl)c1)NCCCn1ccnc1,-6.8,-10.7,-16.2,13.7,5.3,0.5
CN1CCN(C(=O)/C(=C/c2ccc(F)cc2)c2ccsc2)CC1,-6.0,98.4*,-5.6,9.0,-23.7,0.8
CC(=O)Nc1c(Nc2ccccc2)c2ccccc2oc1=O,-6.5,-3.7,18.2,6.4,12.5,15.3*
SMILES,CHRM1 agonist,CHRM1 antagonist,CHO-K1 Ca antag,CHO-K1 Ca PAM,CHRM1 PAM,CHO-K1 Ca ag
CN1CCC(=O)N([C@H](CSc2ccc(Br)cc2)c2ccccc2)CC1,-12.9,54.8*,-3.4,4.3,-37.6,1.4
COc1ccc(OCC(=O)Nc2cccc3ncccc23)cc1,0.5,18.4,26.1*,-6.9,-9.6,3.5
COc1ccccc1NC(=O)C(C)N(C)CC(=O)Nc1cccc2ccccc12 (stereo unspecified),0.1,-7.5,-17.5,10.1,0.0,1.3
COc1ccc(NC(=O)CN2CCN(C3c4ccccc4-c4ccccc43)CC2)c(OC)c1,-1.1,-4.7,-43.9,52.1*,1.8,0.2
CC(C)NC(=O)CN1CCN(Cc2nc(-c3cccs3)no2)CC1,-6.2,14.2,3.4,9.6,1.3,0.3
CCCNCCC(c1ccco1)c1ccccc1OC (stereo unspecified),-7.3,40.6*,1.2,10.9,-25.7,0.3
CC1(C(=O)NS(=O)(=O)C2CC2)CCCN(C(=O)c2ccc3ccccc3c2)C1 (stereo unspecified),-1.6,-12.8,-6.9,6.7,11.1,0.2
COc1ccccc1N1CCN(S(=O)(=O)CCNC(=O)CCc2ccccc2)CC1,1.9,-2.8,3.1,10.2,-7.4,7.9
COc1ccc(OC)c(C=C2CCc3ccccc3C2=O)c1,-10.8,-0.2,-0.6,3.2,4.3,-0.4
CCN(CC)S(=O)(=O)c1ccc(NC(=O)COC(=O)CNC(=O)C2CCCCC2)cc1,-1.2,6.7,8.3,0.6,-2.2,1.8
COc1ccc(C(O)c2ncc(-c3cccc4ccccc34)[nH]2)cc1F (stereo unspecified),-0.6,-13.0,-9.1,8.1,6.5,1.3
Cn1c(=O)n(-c2cccc(Cl)c2)c(=O)c2c3c(sc21)COC(C)(C)C3,0.8,-6.8,29.7*,-7.1,11.2,-0.6
C[C@H]1CN=C(N(C)C)N1CC1CCC(C(C)(C)C)CC1 (stereo partly specified),-10.4,51.4*,-16.6,16.3,-32.1,1.9
Nc1ccc(C(=O)OCc2nc3ccccc3s2)cc1,-4.6,-5.5,-11.8,-2.6,6.3,0.8
CCN(CC)C(=O)C1=C(C)N(CCC2=CCCCC2)C(=O)C(CC(=O)NC(c2ccccc2)c2ccccc2)C1 (stereo unspecified),-7.1,-11.7,0.4,-1.7,9.7,-0.5
Cc1nc(CN2CCN(Cc3nc(C(c4ccccc4)c4ccccc4)no3)CC2)cs1,-12.6,65.3*,2.6,6.4,-31.9,-0.2
C=CCOc1cccc(C(=O)N2CCCC(Nc3ccc4c(c3)OCCO4)C2)c1 (stereo unspecified),-1.7,-14.4,56.9*,-10.9,-2.9,0.6
CC1(C)Cc2c(sc(NC(=O)Cc3ccccc3)c2C#N)CO1,-3.5,-14.3,1.3,2.8,8.9,0.7
CS(=O)(=O)N1CCCCC1c1cc(C(=O)NCc2ccc(Cl)c(Cl)c2)no1 (stereo unspecified),-3.0,-1.9,-5.1,4.3,-2.4,0.9
NS(=O)(=O)c1ccc(NC(=O)CSc2nnc(Cc3cccs3)n2-c2ccccc2)cc1,-4.3,-2.1,-1.8,7.2,0.8,-0.3
